Where a name gives a salt, the structure may show the parent alone.
Tests used:
Assay in all cases: normalised indicator fluorescence (fraction of RNA + indicator signal without compound); higher = less displacement of indicator (weaker competition)
Conditions in all cases: compound concentration: 5 uM, 30 min
hsa-mir-191 loop = system: hsa-mir-191 loop
Outline: (§1)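 For the displacement screen, RNA and a TO-PRO-1 or TO-PRO-3 indicator were held in 20 mM phosphate pH 7.0 with 20 mM NaCl and 80 mM KCl in 96-well plates. After adding 0.25 μL of each 1 mM DMSO stock (about 5 uM final) and waiting 30 min, fluorescence was measured on an Infinite 200 PRO with excitation at 485 or 620 nm. Each value is the mean of two independent experiments, expressed as blank-subtracted indicator fluorescence relative to the no-compound RNA-plus-indicator signal.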

hsa-mir-21 loop = system: hsa-mir-21 loop
Outline: as §1

hsa-mir-221 loop = system: hsa-mir-221 loop
Outline: as §1

hsa-mir-374a loop = system: hsa-mir-374a loop
Outline: as §1

hsa-mir-6850 loop = system: hsa-mir-6850 loop
Outline: as §1

[1] = indicator: TO-PRO-1 0.1 uM, RNA concentration: 0.1 uM
[2] = indicator: TO-PRO-3 0.5 uM, RNA concentration: 0.5 uM

SMILES	normalised indicator fluorescence (hsa-mir-191 loop; [1])	normalised indicator fluorescence (hsa-mir-191 loop; [2])	normalised indicator fluorescence (hsa-mir-21 loop; [1])	normalised indicator fluorescence (hsa-mir-21 loop; [2])	normalised indicator fluorescence (hsa-mir-221 loop; [1])	normalised indicator fluorescence (hsa-mir-221 loop; [2])	normalised indicator fluorescence (hsa-mir-374a loop; [1])	normalised indicator fluorescence (hsa-mir-374a loop; [2])	normalised indicator fluorescence (hsa-mir-6850 loop; [1])	normalised indicator fluorescence (hsa-mir-6850 loop; [2])
OC[C@H]1O[C@@H](Oc2ccc(O)cc2)[C@H](O)[C@@H](O)[C@@H]1O [Arbutin]	0.981	1.07	1.01	1.03	1.08	1.04	1.13	1.04	0.964	1.07
N#CC(c1ccnc(OCc2ccc(CN3CCOCC3)cc2)n1)c1nc2ccccc2s1 (stereo not given)	1.03	0.659	1.14	0.839	1.37	0.837	1.26	0.694	0.827	0.505
O=C(O)/C=C/c1ccc(Cn2ccnc2)cc1 [Ozagrel]	0.962	1.05	0.996	1.03	1.07	1.05	1.12	1.19	0.929	1.03
COc1ccc(C(=C2C(=O)Nc3ccccc32)c2ccc(OC)cc2)cc1	1	1.03	0.92	1.03	1.1	1.09	1.08	1.15	0.944	1.03
O=C(NC(Cc1cc(=O)[nH]c2ccccc12)C(=O)O)c1ccc(Cl)cc1 (stereo not given) [Rebamipide]	1.07	1.14	0.99	1.03	1.08	1.04	1.1	1.13	1.19	1.03
O=C1c2c(O)cc(O)cc2OC(c2ccc(O)c(O)c2)C1O (stereo not given) [Taxifolin]	0.994	1.06	0.976	1.05	1.05	1.11	1.13	1.15	0.944	1.08
C[C@H]1[C@H](C)CC[C@]2(C(=O)O)CC[C@]3(C)C(=CC[C@@H]4[C@@]5(C)C[C@@H](O)[C@H](O)[C@@](C)(CO)[C@@H]5CC[C@]43C)[C@H]12 [Asiatic acid]	0.974	1.01	0.904	1.07	1.03	0.961	1.15	1.06	0.846	1.03
CC(=O)c1ccc(S(=O)(=O)NC(=O)NC2CCCCC2)cc1 [Acetohexamide]	0.972	1.04	0.846	1.09	1.08	1.05	1.18	1.21	0.908	1.08
Cc1oncc1C(=O)Nc1ccc(C(F)(F)F)cc1 [Leflunomide]	0.986	0.97	0.91	1.03	1	1.11	1.11	1.36	0.838	1.01
O=C(O)/C=C/c1ccc(Cn2ccnc2)cc1 [Ozagrel hydrochloride]	0.95	0.992	1.01	1.02	1	0.921	1.07	1.12	1.02	1.03
COc1ccc([C@@H]2OC[C@H]3[C@@H]2CO[C@@H]3c2ccc(O[C@@H]3O[C@H](CO)[C@@H](O)[C@H](O)[C@H]3O)c(OC)c2)cc1OC [Forsythin]	1.06	1.04	0.926	0.988	0.939	1.04	1.09	1.09	0.927	1.07
O=c1c(O)c(-c2ccccc2)oc2cc(O)cc(O)c12 [Galangin]	1.05	1.08	1	1.04	1.03	1.22	1.11	1.3	0.971	1.07
O=c1cc(-c2ccc(O)cc2)oc2cc(O)cc(O)c12 [Apigenin]	1.03	1.05	0.934	1	1.04	1.03	1.05	1.22	0.954	1.06
CC(=O)O[C@H]1C[C@@]2(C)[C@@H](C[C@@H](O)[C@H]3[C@@]4(C)CC[C@@H](O)[C@@H](C)[C@@H]4CC[C@@]32C)/C1=C(\CCC=C(C)C)C(=O)O [Sodium fusidate]	1.06	1.05	0.986	1.07	1.01	1.03	1.09	1.11	0.956	1.02
Cn1cc(-c2ccc3c(c2)CCN3C(=O)Cc2cccc(C(F)(F)F)c2)c2c(N)ncnc21	1.04	1.1	1.06	1.07	1.08	1.03	1.23	1.18	0.993	1.18
[I-].[K+] [Potassium iodide]	1.06	1.08	1.11	1.03	1.08	1.03	1.21	1.05	1.07	1.07
Nc1ncnc2c1ncn2[C@@H]1O[C@H](CO)[C@@H](O)[C@@H]1O [Vidarabine]	1.03	1.07	1.03	1.04	1.03	1.04	1.16	1.15	1	1.06
O=c1ncn2nc(Sc3ccc(F)cc3F)ccc2c1-c1c(Cl)cccc1Cl [Neflamapimod]	1.04	1.05	0.973	1.04	1.03	1.22	1.07	1.3	0.955	1.02

SMILES	normalised indicator fluorescence (hsa-mir-191 loop; [1])	normalised indicator fluorescence (hsa-mir-191 loop; [2])	normalised indicator fluorescence (hsa-mir-21 loop; [1])	normalised indicator fluorescence (hsa-mir-21 loop; [2])	normalised indicator fluorescence (hsa-mir-221 loop; [1])	normalised indicator fluorescence (hsa-mir-221 loop; [2])	normalised indicator fluorescence (hsa-mir-374a loop; [1])	normalised indicator fluorescence (hsa-mir-374a loop; [2])	normalised indicator fluorescence (hsa-mir-6850 loop; [1])	normalised indicator fluorescence (hsa-mir-6850 loop; [2])
CC1(C)CC(=O)c2c(C(F)(F)F)nn(-c3ccc(C(N)=O)c(N[C@H]4CC[C@H](O)CC4)c3)c2C1	1.03	1.03	0.989	1.04	0.978	1.18	1.01	1.13	0.777	0.989
CCNC(=O)c1[nH]nc(-c2cc(Cl)c(O)cc2O)c1-c1ccc(OC)cc1	1.01	1.05	1.05	1.06	1.02	0.975	1.11	1.11	0.952	1.05
CC(C)c1cc(-c2n[nH]c(=O)n2-c2ccc3c(ccn3C)c2)c(O)cc1O [Ganetespib]	1.04	1.03	1	1.04	1.03	1.08	1.07	1.14	0.915	1
CCNC(=O)c1noc(-c2cc(Cl)c(O)cc2O)c1-c1ccc(OC)cc1	1.05	1.04	1.06	1.06	1.06	0.964	1.1	1.17	1.03	1.05
COc1nccnc1NS(=O)(=O)c1ccc(NC(=O)/C=C/c2ccc([N+](=O)[O-])s2)cc1 [Necrosulfonamide]	1.12	1.02	0.985	1.08	1.01	1.08	1.05	1.18	0.886	1
O=C(O)C(O)Cc1ccc(O)c(O)c1 (stereo not given) [Sodium Danshensu]	0.941	1.02	0.888	1.05	0.976	1.05	1.07	0.994	0.964	1.08
Cc1cccc(CC(=O)N2CCc3c2ccc(-c2cn(C)c4ncnc(N)c24)c3F)n1	1.03	1.06	1	1.04	1.08	1.01	1.14	1.06	0.973	0.993
O=c1cc(-c2ccccc2)oc2cc(O)c(O)c(O)c12 [Baicalein]	0.599	0.956	0.653	0.944	0.767	0.926	0.88	0.91	0.918	1.05
Cc1c(F)cc(C(=O)NC2CC2)cc1-c1ccc(C(=O)NCC(C)(C)C)cn1 [Losmapimod]	0.997	1.02	0.887	1.04	1.07	1.08	1.06	1.13	0.95	1.06
N=C(NCCCCCCNC(=N)NC(=N)Nc1ccc(Cl)cc1)NC(=N)Nc1ccc(Cl)cc1 [Chlorhexidine]	0.988	1.04	1.05	1	0.96	0.994	1.05	1.05	0.83	1.07
C[C@H](CCC(=O)NCCS(=O)(=O)O)[C@H]1CC[C@H]2[C@@H]3[C@@H](O)C[C@@H]4C[C@H](O)CC[C@]4(C)[C@H]3CC[C@]12C [Tauroursodeoxycholic Acid]	1.03	1.01	0.892	1.01	1.02	1.05	1.06	1.13	0.975	1.02
COC1=CC(=O)c2ccccc2C1=O [2-Methoxynaphthoquinone]	1.01	1.03	0.993	1.05	1.06	1.06	1.14	1.19	0.946	1.07
CC(C)OC(=O)CCC/C=C\C[C@@H]1[C@@H](CC[C@@H](O)CCc2ccccc2)[C@H](O)C[C@@H]1O [Latanoprost]	1.01	1.03	0.985	0.978	1.01	1.05	1.01	1.06	1.06	1.04
C[C@@H]1O[C@@H](Oc2c(-c3cc(O)c(O)c(O)c3)oc3cc(O)cc(O)c3c2=O)[C@H](O)[C@H](O)[C@H]1O [Myricetrin]	0.952	1.05	0.962	1.07	0.97	1.09	1.07	1.17	0.944	1.08
Cc1c(C)c2c(c(C)c1O)CC[C@@](C)(CCC[C@H](C)CCC[C@H](C)CCCC(C)C)O2 [Vitamin E]	1.08	1.06	0.956	1.01	1.02	1.07	1.05	1.06	0.907	1.03
Oc1ccc(OCc2ccccc2)cc1 [Monobenzone]	0.997	1.15	0.955	1.11	1.03	1.17	1.27	1.27	0.909	1.06
NC(=O)c1ccc(N(C(N)=O)c2c(F)cccc2F)nc1-c1ccc(F)cc1F	0.984	1.01	0.905	1.02	1.06	0.999	1.15	1.19	0.94	1.03

Source: the supplement of paper PMC11865577
